Binding signal data for one sequence are collected here from paper PMC7862700, “An all-to-all approach to the identification of sequence-specific readers for epigenetic DNA modifications on cytosine”.

Common to all, as to assay: DAPPL (digital affinity profiling via proximity ligation, sequencing); 10 mM Tris-HCl pH 7.5, 50 mM NaCl, 1 mM DTT, 4% glycerol, room temperature, 30 min; GST-TFs on glutathione beads, 16-mer random dsDNA library, 0.1% formaldehyde crosslink after washing; high values mean tight binding
One assay deals with T1, FEV (Homo sapiens, UniProt Q99581 1-238).
T1 sequence: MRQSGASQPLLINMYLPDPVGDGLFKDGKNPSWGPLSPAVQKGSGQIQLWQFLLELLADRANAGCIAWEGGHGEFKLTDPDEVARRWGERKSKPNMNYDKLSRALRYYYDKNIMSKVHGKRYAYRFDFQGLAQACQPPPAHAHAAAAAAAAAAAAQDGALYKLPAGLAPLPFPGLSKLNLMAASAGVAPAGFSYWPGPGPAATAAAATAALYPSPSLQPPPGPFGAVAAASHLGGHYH
To be noted: protein: recombinant; tags: N-terminal GST; dsDNA, one strand shown. The gist of the method: (§1)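 Pools of DNA-barcoded human transcription factors, expressed in yeast as GST fusions on glutathione beads and combined with a tag-only sample, were incubated with 200 nmole of a 16-mer random double-stranded DNA library. Incubation took 30 min at room temperature in Tris/NaCl/DTT/glycerol buffer and was followed by washing, 0.1% formaldehyde crosslinking, proximity ligation (BsaI/T4 ligase, 1 h, 37 °C), PCR amplification and sequencing on an Illumina NextSeq500. Binding signal is the ratio of a hexamer's read frequency for a factor to its frequency for the tag-only sample.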

Another assay deals with ETV5 (Homo sapiens, UniProt P41161 1-510). As to conditions: protein: recombinant; tags: N-terminal GST; dsDNA, one strand shown. A digest of the protocol: as §1
In another assay the target is HSF1 (Homo sapiens, UniProt Q00613 1-529). To be noted: protein: recombinant; tags: N-terminal GST; chain copies: 3; dsDNA, one strand shown. A digest of the protocol: as §1
For a further assay, the target named is T2, SPIC (Homo sapiens, UniProt Q8N5J4 1-248).
T2 sequence: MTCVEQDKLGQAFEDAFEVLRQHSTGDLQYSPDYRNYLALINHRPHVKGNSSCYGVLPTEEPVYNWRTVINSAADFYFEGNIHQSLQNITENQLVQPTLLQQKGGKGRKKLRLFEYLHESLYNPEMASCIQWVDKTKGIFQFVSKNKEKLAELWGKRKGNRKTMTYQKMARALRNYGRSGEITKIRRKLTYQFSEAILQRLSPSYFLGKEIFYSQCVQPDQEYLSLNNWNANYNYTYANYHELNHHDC
As to conditions: protein: recombinant; tags: N-terminal GST; dsDNA, one strand shown. A digest of the protocol:
as §1

A further assay addresses ELF4 (Homo sapiens, UniProt Q99607 1-663). To be noted: protein: recombinant; tags: N-terminal GST; dsDNA, one strand shown. A digest of the protocol:
as §1

A further assay concerns the target T3, ELK4 (Homo sapiens, UniProt P28324-2 1-405).
T3 sequence: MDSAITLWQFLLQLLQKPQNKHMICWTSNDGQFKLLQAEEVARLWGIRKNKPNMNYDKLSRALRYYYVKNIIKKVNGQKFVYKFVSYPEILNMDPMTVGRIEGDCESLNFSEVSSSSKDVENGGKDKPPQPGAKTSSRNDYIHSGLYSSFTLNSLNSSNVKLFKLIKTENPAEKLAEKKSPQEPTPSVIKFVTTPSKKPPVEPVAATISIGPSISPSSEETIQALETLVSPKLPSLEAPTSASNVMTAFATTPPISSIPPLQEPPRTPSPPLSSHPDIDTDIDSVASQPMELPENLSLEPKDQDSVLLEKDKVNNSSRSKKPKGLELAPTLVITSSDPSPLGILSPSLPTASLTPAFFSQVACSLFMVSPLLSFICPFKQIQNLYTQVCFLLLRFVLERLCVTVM
As to conditions: protein: recombinant; tags: N-terminal GST; dsDNA, one strand shown. The gist of the method: as §1

The next assay concerns the target T4, ETV2 (Homo sapiens, UniProt O00321 1-342).
T4 sequence: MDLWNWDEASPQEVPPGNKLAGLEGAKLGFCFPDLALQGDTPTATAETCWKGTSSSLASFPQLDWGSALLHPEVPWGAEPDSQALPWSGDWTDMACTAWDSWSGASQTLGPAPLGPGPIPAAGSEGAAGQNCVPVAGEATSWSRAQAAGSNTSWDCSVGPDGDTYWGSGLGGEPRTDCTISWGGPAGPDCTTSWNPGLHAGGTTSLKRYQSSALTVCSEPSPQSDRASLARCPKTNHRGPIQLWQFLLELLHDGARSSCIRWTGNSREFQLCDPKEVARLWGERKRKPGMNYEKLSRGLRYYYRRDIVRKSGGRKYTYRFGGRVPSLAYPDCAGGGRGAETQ
To be noted: protein: recombinant; tags: N-terminal GST; dsDNA, one strand shown. The gist of the method:
as §1

The target of the next assay is T5, ELF3 (Homo sapiens, UniProt P78545 1-371).
T5 sequence: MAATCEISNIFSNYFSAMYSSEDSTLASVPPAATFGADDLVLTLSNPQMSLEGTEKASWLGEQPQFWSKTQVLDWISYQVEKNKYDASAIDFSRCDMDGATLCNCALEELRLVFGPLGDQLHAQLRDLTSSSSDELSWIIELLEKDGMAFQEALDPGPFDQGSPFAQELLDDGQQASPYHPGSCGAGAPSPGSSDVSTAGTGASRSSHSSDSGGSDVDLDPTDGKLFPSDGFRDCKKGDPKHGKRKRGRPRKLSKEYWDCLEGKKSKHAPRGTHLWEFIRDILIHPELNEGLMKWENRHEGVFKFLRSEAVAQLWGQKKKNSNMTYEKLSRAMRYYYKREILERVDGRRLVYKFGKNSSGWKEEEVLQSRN
To be noted: protein: recombinant; tags: N-terminal GST; dsDNA, one strand shown. The gist of the method:
as §1

Another assay concerns the target CRX (Homo sapiens, UniProt O43186 1-299). As to conditions: protein: recombinant; tags: N-terminal GST; dsDNA, one strand shown. A digest of the protocol: as §1
A further assay deals with ETV1 (Homo sapiens, UniProt P50549 1-477). To be noted: protein: recombinant; tags: N-terminal GST; dsDNA, one strand shown. A digest of the protocol: as §1
The next assay addresses T6, ERF (Homo sapiens, UniProt P50548 1-548).
T6 sequence: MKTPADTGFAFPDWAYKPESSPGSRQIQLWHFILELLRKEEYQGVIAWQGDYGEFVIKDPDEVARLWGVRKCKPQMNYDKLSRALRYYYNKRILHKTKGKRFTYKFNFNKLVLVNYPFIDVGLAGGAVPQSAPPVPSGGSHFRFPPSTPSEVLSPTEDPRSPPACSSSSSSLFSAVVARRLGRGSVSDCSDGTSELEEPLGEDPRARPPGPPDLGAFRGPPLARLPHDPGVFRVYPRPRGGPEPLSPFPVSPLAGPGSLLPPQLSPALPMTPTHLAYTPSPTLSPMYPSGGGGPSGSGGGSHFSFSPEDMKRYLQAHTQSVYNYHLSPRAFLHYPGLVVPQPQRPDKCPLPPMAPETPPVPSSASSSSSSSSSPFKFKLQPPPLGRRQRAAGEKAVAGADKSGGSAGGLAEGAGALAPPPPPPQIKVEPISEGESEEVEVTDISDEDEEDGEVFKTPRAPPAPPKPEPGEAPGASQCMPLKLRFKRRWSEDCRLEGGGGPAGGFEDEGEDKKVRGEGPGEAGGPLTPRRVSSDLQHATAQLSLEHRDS
As to conditions: protein: recombinant; tags: N-terminal GST; dsDNA, one strand shown. A digest of the protocol:
as §1

A further assay has as its target T7, ETV3L (Homo sapiens, UniProt Q6ZN32 1-361).
T7 sequence: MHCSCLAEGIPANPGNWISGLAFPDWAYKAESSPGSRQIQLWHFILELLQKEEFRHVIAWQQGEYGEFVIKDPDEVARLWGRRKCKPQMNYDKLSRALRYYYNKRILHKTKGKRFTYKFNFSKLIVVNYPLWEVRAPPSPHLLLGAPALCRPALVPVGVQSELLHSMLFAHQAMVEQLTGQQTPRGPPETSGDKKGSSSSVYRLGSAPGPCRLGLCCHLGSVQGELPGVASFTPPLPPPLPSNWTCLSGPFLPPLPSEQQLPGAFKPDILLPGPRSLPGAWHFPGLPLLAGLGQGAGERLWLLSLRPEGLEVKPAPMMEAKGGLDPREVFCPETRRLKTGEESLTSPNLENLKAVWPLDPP
As to conditions: protein: recombinant; tags: N-terminal GST; dsDNA, one strand shown. A digest of the protocol:
as §1

The next assay deals with T8, ETS2 (Homo sapiens, UniProt P15036 1-469).
T8 sequence: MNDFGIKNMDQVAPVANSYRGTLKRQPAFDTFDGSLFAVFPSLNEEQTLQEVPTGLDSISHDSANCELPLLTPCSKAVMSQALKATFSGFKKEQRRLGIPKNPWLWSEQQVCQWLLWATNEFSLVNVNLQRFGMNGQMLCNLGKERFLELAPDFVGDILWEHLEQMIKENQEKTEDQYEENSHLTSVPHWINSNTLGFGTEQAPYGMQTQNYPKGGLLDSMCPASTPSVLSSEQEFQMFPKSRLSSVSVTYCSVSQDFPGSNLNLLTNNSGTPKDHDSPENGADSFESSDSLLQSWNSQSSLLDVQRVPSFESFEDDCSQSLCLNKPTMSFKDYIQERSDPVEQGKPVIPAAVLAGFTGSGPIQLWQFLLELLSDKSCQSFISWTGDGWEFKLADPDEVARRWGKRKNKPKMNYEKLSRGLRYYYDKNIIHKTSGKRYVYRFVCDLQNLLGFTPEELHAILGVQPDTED
To be noted: protein: recombinant; tags: N-terminal GST; dsDNA, one strand shown. A digest of the protocol:
as §1

The next assay concerns the target T9, SPDEF (Homo sapiens, UniProt O95238 1-335).
T9 sequence: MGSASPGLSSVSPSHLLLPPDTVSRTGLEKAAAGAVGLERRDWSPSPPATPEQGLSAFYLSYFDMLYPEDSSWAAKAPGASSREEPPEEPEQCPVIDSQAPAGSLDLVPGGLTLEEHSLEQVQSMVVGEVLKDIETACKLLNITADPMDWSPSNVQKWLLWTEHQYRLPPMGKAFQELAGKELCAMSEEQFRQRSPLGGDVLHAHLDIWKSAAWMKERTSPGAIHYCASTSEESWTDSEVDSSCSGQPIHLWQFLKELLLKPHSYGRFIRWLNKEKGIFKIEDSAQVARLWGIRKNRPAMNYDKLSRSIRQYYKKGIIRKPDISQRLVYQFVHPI
To be noted: protein: recombinant; tags: N-terminal GST; dsDNA, one strand shown. The gist of the method:
as §1

For a further assay, the target named is T10, ETV7 (Homo sapiens, UniProt Q9Y603 1-341).
T10 sequence: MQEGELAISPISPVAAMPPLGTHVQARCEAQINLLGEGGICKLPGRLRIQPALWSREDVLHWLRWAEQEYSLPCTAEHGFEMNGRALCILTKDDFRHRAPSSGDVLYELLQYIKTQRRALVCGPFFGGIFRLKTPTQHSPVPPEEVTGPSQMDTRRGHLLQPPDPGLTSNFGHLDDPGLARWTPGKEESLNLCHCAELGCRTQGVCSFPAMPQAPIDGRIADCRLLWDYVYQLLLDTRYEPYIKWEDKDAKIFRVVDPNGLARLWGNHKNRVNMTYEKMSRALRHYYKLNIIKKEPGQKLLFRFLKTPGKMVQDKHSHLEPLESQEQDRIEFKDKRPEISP
To be noted: protein: recombinant; tags: N-terminal GST; dsDNA, one strand shown. A digest of the protocol:
as §1

Another assay has as its target T11, ELF5 (Homo sapiens, UniProt Q9UKW6-2 1-255).
T11 sequence: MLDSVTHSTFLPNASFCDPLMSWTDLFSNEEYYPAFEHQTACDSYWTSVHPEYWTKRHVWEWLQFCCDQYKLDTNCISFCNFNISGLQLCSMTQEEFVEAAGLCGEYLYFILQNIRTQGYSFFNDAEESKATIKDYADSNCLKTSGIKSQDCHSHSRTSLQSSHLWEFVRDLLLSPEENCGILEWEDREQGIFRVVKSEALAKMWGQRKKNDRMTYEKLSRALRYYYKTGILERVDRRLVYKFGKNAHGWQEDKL
As to conditions: protein: recombinant; tags: N-terminal GST; dsDNA, one strand shown. The gist of the method:
as §1

The target in the next assay is T12, ETV3 (Homo sapiens, UniProt P41162-2 1-143).
T12 sequence: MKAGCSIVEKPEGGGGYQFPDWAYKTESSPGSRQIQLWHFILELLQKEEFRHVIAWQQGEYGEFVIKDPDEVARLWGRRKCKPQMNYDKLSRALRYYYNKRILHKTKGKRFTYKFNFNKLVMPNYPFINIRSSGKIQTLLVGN
As to conditions: protein: recombinant; tags: N-terminal GST; dsDNA, one strand shown. A digest of the protocol:
as §1

The target in another assay is ETV6 (Homo sapiens, UniProt P41212 1-452). To be noted: protein: recombinant; tags: N-terminal GST; dsDNA, one strand shown. The gist of the method: as §1
Chain of ETV6 (P41212 whole entry): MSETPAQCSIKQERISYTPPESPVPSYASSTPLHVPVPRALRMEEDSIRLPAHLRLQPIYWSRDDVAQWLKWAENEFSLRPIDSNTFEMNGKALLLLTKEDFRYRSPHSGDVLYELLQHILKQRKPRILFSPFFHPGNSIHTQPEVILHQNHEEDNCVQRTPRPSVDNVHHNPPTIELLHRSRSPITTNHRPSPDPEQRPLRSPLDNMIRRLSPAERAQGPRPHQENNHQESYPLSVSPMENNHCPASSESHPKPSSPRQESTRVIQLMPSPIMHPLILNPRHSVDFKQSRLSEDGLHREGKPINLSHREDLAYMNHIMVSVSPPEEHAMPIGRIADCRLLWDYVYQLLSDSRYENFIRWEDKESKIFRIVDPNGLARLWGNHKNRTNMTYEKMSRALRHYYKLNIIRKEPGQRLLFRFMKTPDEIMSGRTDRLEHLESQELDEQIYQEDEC

Chain of ETV5 (P41161 whole entry): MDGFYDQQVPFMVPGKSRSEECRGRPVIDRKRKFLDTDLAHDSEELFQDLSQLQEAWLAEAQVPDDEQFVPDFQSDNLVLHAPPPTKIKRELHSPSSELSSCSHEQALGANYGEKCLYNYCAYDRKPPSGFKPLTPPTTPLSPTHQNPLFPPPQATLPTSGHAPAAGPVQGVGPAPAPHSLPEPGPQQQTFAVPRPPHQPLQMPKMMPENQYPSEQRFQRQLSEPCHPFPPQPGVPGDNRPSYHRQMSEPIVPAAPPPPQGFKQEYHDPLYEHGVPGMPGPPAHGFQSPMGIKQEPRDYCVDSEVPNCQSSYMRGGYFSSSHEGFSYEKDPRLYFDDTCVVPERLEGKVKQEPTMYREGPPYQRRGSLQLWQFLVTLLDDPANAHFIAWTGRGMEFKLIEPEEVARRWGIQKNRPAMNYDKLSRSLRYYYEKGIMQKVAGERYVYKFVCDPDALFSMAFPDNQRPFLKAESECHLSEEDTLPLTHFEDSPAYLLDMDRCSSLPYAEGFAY
Chain of HSF1 (Q00613 whole entry): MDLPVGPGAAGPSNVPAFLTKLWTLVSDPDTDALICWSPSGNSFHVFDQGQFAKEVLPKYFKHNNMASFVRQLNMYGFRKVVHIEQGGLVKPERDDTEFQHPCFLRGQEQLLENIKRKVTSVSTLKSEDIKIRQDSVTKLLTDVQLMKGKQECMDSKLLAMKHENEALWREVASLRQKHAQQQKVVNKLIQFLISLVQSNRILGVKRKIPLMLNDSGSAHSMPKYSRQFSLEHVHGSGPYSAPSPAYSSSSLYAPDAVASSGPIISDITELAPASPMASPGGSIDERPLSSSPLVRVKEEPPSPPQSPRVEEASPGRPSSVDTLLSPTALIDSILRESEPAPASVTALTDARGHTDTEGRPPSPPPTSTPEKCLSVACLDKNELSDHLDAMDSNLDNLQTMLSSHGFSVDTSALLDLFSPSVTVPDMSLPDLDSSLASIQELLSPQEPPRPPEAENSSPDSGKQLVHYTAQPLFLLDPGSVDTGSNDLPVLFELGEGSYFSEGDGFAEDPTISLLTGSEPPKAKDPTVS
Chain of ELF4 (Q99607 whole entry): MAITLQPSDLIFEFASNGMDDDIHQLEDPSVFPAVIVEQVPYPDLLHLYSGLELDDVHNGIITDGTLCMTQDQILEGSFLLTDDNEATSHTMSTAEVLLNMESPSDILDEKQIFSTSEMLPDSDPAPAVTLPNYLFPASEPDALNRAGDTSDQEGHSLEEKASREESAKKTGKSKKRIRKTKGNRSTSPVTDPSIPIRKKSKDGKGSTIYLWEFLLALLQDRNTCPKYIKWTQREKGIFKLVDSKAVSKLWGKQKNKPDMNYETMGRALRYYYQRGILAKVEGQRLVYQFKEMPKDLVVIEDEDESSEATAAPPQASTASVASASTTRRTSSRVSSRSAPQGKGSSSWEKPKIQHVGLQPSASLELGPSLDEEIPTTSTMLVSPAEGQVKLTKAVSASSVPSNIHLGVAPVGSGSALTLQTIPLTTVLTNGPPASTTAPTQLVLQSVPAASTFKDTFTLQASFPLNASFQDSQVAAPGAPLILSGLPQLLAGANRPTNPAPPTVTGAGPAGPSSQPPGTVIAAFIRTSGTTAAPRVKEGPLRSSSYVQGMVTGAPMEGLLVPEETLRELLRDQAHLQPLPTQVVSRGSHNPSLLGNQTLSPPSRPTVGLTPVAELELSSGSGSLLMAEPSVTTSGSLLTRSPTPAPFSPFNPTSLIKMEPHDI
Chain of CRX (O43186 whole entry): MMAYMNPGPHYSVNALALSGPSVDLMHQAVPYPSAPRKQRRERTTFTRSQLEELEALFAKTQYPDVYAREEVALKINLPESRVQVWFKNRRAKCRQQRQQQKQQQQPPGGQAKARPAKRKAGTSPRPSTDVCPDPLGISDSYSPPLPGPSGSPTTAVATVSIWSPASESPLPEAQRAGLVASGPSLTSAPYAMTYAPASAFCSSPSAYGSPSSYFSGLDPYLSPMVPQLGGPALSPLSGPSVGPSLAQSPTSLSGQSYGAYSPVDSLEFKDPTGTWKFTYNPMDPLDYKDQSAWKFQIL
Chain of ETV1 (P50549 whole entry): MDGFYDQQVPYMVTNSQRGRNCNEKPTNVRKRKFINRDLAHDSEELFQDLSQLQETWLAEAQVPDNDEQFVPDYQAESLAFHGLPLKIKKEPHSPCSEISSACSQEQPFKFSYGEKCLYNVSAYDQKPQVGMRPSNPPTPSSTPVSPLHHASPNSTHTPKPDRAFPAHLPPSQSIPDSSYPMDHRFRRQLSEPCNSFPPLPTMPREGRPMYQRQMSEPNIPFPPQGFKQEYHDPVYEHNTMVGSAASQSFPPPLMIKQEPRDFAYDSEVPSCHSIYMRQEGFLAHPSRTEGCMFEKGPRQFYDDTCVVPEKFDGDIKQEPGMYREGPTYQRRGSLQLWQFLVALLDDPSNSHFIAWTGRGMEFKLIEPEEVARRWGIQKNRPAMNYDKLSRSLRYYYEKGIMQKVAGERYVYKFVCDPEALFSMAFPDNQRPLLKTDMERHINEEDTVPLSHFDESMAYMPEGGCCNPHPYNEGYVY

Regarding CAAAAC, the binding signal was 1.3 fold enrichment (6-mer frequency, TF over GST control) with FEV; 1.26 fold enrichment (6-mer frequency, TF over GST control) with ETV5; 1.05 fold enrichment (6-mer frequency, TF over GST control) with HSF1; 1.23 fold enrichment (6-mer frequency, TF over GST control) with SPIC; 1.34 fold enrichment (6-mer frequency, TF over GST control) with ELF4; 1.28 fold enrichment (6-mer frequency, TF over GST control) with ELK4. Besides, the binding signal in the assay with ETV2 was 1.24 fold enrichment (6-mer frequency, TF over GST control); with ELF3, 1.28 fold enrichment (6-mer frequency, TF over GST control); with CRX it was 1.02 fold enrichment (6-mer frequency, TF over GST control); with ETV1, 1.2 fold enrichment (6-mer frequency, TF over GST control); in the assay with ERF it was 1.28 fold enrichment (6-mer frequency, TF over GST control); with ETV3L, 1.27 fold enrichment (6-mer frequency, TF over GST control). Besides, the binding signal with ETS2 is 1.27 fold enrichment (6-mer frequency, TF over GST control); with SPDEF, 1.23 fold enrichment (6-mer frequency, TF over GST control); with ETV7, 1.23 fold enrichment (6-mer frequency, TF over GST control); in the assay with ELF5, 1.25 fold enrichment (6-mer frequency, TF over GST control); with ETV3, 1.18 fold enrichment (6-mer frequency, TF over GST control); with ETV6 it was 1.33 fold enrichment (6-mer frequency, TF over GST control).
